Measurements reported in PubChem BioAssay (NCATS).
Records with an inconclusive call do not appear. Entries that show only a call come without a potency. Unmarked numbers belong to inactive results. Active and inactive are the calls of the source. Calls follow the shape of the dose curve; as a rule, active = well fitted inhibition curve with a large enough effect; inconclusive = small, poorly fitted or top-dose-only effect; inactive = no such curve, though single readings can be large or run the other way.
Potency is read from the fitted curve at half-maximal effect.

Each compound was assayed against Cytochrome P450 3A4 (Homo sapiens) (UniProt P08684) (assay: qHTS Assay for Inhibitors and Substrates of Cytochrome P450 3A4 (AID 884; also: nearly all actives have a fitted effect of over 50% in size)). Details: recombinant CYP3A4, Luciferin-PPXE luminescence; series mostly up to 57.1 µM.
Sequence of Cytochrome P450 3A4 (Homo sapiens) (P08684 whole entry, looked up): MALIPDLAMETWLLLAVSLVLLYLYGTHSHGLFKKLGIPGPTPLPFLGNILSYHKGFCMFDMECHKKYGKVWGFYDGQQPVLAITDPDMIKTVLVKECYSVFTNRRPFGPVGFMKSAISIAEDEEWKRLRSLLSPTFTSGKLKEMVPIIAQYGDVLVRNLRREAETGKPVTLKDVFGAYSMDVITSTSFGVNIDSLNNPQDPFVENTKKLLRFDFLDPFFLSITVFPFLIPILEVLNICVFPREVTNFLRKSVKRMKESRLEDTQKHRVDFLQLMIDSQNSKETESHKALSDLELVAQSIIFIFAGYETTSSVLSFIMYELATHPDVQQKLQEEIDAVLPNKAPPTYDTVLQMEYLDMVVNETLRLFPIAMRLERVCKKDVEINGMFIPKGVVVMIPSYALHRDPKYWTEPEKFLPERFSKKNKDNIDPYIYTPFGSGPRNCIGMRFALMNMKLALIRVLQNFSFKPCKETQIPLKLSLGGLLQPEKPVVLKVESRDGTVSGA
How it was run: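 Luminescent readout of luciferin produced by CYP3A4 (20 nM) dealkylation of Luciferin-PPXE, 25 uM (its KM). NADPH-driven reaction ran 60 min at RT after 10 min compound preincubation; data scaled to 57 uM ketoconazole as 100% inhibition.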
For N#Cc1ccc(C23CC4(C2)[C@H](CN(Cc2ccc(-c5ccccc5)cc2)[C@@H]4c2ccccc2)C3c2ccc(C(F)(F)F)cc2)cc1 (stereo not given in full), the Potency was “inactive”. In the case of OB(O)c1ccc(Cl)s1, the Potency is reported as “inactive”. For O=C(O)c1cc(C(F)(F)F)nc2ccccc12, the Potency was “inactive”. With CCCN1[C@H](C(=O)OC)C[C@@]2(O)[C@@H](O)[C@@H](O)[C@@H](O)C[C@@H]12 the Potency was “inactive”. O=Cc1ccsc1B(O)O was tested, and the Potency was “inactive”. For O=C(O)c1ccc(NS(=O)(=O)c2ccsc2C(=O)O)c(O)c1, the Potency was “inactive”. With COC(=O)c1cccc(C23CC4(C2)[C@H](CN(Cc2ccc(-c5ccccc5)cc2)[C@@H]4c2ccccc2)C3c2ccc(Cl)nc2)c1 (stereo not given in full) the Potency was “inactive”. O=C(O)c1cc(C2CC2)nc2ccccc12 was tested, and the Potency was “inactive”. CC(=O)c1ccsc1B(O)O was tested, and the Potency was “inactive”. For FC(F)(F)c1cccc(-c2noc(-c3cc(-c4ccccc4)c(C(F)(F)F)s3)n2)c1, the Potency was “inactive”. In the case of COC(=O)[C@@H]1C[C@@]2(O)[C@@H](O)[C@@H](O)[C@@H](O)C[C@H]2N1CC(c1ccccc1)c1ccccc1, the Potency is reported as 3.16 µM (active). For COC(=O)[C@@H]1C[C@@]2(O)[C@@H](O)[C@@H](O)[C@@H](O)C[C@H]2N1Cc1ccc(N2CCOCC2)cc1, the Potency was “inactive”. In the case of N=C(N)c1ccc(N2CCN(C3CCN(CC(=O)O)CC3)CC2)cc1, the Potency is reported as “inactive”. CCC1=C2CC[C@H]3C(=O)N(c4ccccc4)C(=O)[C@H]3[C@H]2[C@@]2(C)C(=O)N(Cc3ccccc3)C(=O)N2C1=O was tested, and the Potency was “inactive”. Work on Cc1cc(N)c2cc(OCCOc3ccc4nc(C)cc(N)c4c3)ccc2n1 yielded an activity change, negative = inhibition of -0.402% [at 11.4 µM]. In the case of COC(=O)[C@@H]1C[C@@]2(O)[C@H](O)[C@H](O)[C@H](O)C[C@H]2N1C/C=C/c1ccccc1, the Potency is reported as “inactive”. CCC1=C2CC[C@H]3C(=O)N(C)C(=O)[C@H]3[C@H]2[C@@]2(C)C(=O)N(CC3CC3)C(=O)N2C1=O was tested, and the Potency was “inactive”. COC(=O)[C@@H]1C[C@@]2(O)[C@H](O)[C@H](O)[C@H](O)C[C@H]2N1CC1CCCCC1 was tested, and the Potency was “inactive”. In the case of CCC1=C2CC[C@H]3C(=O)N(C)C(=O)[C@H]3[C@H]2[C@@]2(C)C(=NCc3ccccc3)OC(=O)N2C1=O, the Potency is reported as 12.6 µM (active). COC(=O)c1ccc(C23CC4(C2)[C@H](CN(Cc2ccc(-c5ccccc5)cc2)[C@@H]4c2ccccc2)C3c2ccccc2)cc1 (stereo not given in full) was tested, and the Potency was “inactive”. With O=C(O)c1ccc(NS(=O)(=O)c2ccsc2C(=O)O)cc1 the Potency was “inactive”. For COC(=O)[C@@H]1C[C@@]2(O)[C@@H](O)[C@@H](O)[C@@H](O)C[C@H]2N1Cc1ccc(Cl)cc1, the Potency was “inactive”. In the case of FC(F)(F)c1ccc(C2[C@H]3CN(CC4CCCCC4)[C@H](c4ccccc4)C34CC2(c2ccccc2)C4)cc1 (stereo not given in full), the Potency is reported as “inactive”. With O=C(N[C@@H](Cc1ccccc1)C(=O)O)c1ccccc1 the Potency was “inactive”. In the case of CC(C)Cn1c(N)c(C(=O)COC(=O)c2cc(C3CC3)nc3ccccc23)c(=O)n(C)c1=O, the Potency is reported as “inactive”. In the case of COC(=O)[C@@H]1C[C@@]2(O)[C@H](O)[C@H](O)[C@H](O)C[C@H]2N1Cc1cc(F)ccc1F, the Potency is reported as “inactive”. With CC1=C(C(=O)OCc2ccccc2)C(C2CC2)NC(=O)N1CCCCCC(=O)O (stereo not given) the Potency was “inactive”. With COC(=O)[C@@H]1C[C@@]2(O)[C@@H](O)[C@@H](O)[C@@H](O)C[C@H]2N1Cc1ccc(C(F)(F)F)cc1 the Potency was “inactive”. With CN(C)/C=N/c1cc(=O)n(Cc2ccccc2)c(=O)n1C the Potency was “inactive”. CCC1=C2CC[C@H]3C(=O)NC(=O)[C@H]3[C@H]2[C@@]2(Cc3ccccc3)C(=NCc3ccccc3)OC(=O)N2C1=O was tested, and the Potency was 6.31 µM (active). Nc1cccc(B(O)O)c1 was tested, and the Potency was “inactive”. CC(C)Cn1c(N)c(C(=O)COC(=O)c2cc(C(F)(F)F)nc3ccccc23)c(=O)n(C)c1=O was tested, and the Potency was “inactive”. With C#CC(C)OC(=O)C(C)NC(=O)c1ccccc1 (stereo not given) the Potency was “inactive”. In the case of COc1cc(/C=C/C(=O)N2CCCCC2=O)cc(OC)c1OC, the Potency is reported as “inactive”. Cn1c(N)cc(=O)n(Cc2ccccc2)c1=O was tested, and the Potency was “inactive”. CCC1=C2CC[C@H]3C(=O)NC(=O)[C@H]3[C@H]2[C@@]2(C)C(=NCCOC)OC(=O)N2C1=O was tested, and the Potency was “inactive”. Cc1ccc(B(O)O)cc1 was tested, and the Potency was “inactive”. For CCC1=C2CC[C@H]3C(=O)NC(=O)[C@H]3[C@H]2[C@@]2(C)C(=NCC(=O)OC)OC(=O)N2C1=O, the Potency was “inactive”. CN1CCN(C(=O)c2nc3ccc(Cl)cc3[nH]2)CC1 was tested, and the Potency was “inactive”. For N#Cc1ccc(C23CC4(C2)[C@H](CN(Cc2ccc(-c5ccccc5)cc2)[C@@H]4c2ccccc2)C3c2ccc(Cl)nc2)cc1 (stereo not given in full), the Potency was “inactive”.
